Screening data deposited in PubChem by National Center for Advancing Translational Sciences (NCATS).
LmPK inh = LmPK (Leishmania mexicana) enzyme inhibition; purified LmPK, Kinase-Glo ATP luminescence, 1 h; Potency, µM (series often up to 57.5 µM), actives largely listed as inhibitors; AID 1721; hit rate 0.37% among 290,000
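Pyruvate kinase activity monitored as ATP production (luciferase luminescence). Conditions: 0.1 nM enzyme, 0.5 mM PEP, 0.1 mM ADP, 1 h, RT; normalized against uninhibited and no-enzyme wells.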
Sm TGR inh = S. mansoni TGR enzyme inhibition. purified TGR, DTNB reduction, TNB absorbance 405 nm. Potency, µM (doses to about 114 µM), hits mostly inhibitors. hit rate 3% among 360,000. AID 485364; also: nearly all actives have a fitted effect of over 60% in size
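First, TGR (20 nM dispensed) and NADPH were mixed with compound. Second, a 15 min room-temperature incubation followed. Third, further NADPH and then DTNB were added to start the reaction. Finally, TNB absorbance was monitored kinetically.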
TbPYK inhibitor = inhibitors of Trypanosoma brucei pyruvate kinase; hit rate 0.12% among 410,000; Potency, µM (doses to about 76.8 µM), hits mostly inhibitors; Q57TT1; TbPYK enzyme, Kinase-Glo Plus ATP luminescence, 45 min; also: nearly all actives have a fitted effect of over 50% in size
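Quantitative HTS: titrated library compounds versus trypanosomal pyruvate kinase in TEA buffer (pH 7.2) containing KCl, MgCl2, BSA and Tween-20. Reactions were initiated with ADP, 130 uM final. Kinase-Glo Plus luminescence was read after 45 min at RT.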
FBPA Giardia inh = blocks Giardia fructose-bisphosphate aldolase activity; Potency, µM (highest dose often 59.6 µM), most hits filed as inhibitors; hit rate 0.71% among 290,000; A8B2U2; purified Giardia FBPA; AID 2451; also: nearly all actives have a fitted effect of over 55% in size
Target sequence (A8B2U2 whole entry, looked up): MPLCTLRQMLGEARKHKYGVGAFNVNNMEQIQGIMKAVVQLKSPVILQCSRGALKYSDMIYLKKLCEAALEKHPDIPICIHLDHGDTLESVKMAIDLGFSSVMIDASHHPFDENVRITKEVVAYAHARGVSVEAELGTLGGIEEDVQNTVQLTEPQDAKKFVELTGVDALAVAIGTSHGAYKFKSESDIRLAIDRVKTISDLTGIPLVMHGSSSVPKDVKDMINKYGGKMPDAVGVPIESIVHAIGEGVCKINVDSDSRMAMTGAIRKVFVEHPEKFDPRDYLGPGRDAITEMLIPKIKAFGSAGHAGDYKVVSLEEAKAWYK
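40 nM FBPA preincubated 10 min at RT with compound (up to 57.5 uM final), then substrate plus GAPDH/TPI/NAD/arsenate coupling and diaphorase/resazurin added. Fluorescence read after 20 min at RT, 525/598 nm.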
Shiga toxin inh = inhibitors of Shiga toxin in Vero cells | inhibition, % at 38.7 µM | hit rate 9.2% among 290,000 | Vero cells, Shiga toxin protein synthesis inhibition reporter | AID 2315; in the data active = inhibition mostly above about 28%, no sharp cut-off; inactive = mostly below about 43%
CHX counter = counter-screen hit for Shiga toxin inhibitors, cycloheximide; cell reporter, cycloheximide protein synthesis inhibition counterscreen; max response, %; hit rate 12% among 300,000; AID 2314; in the data active = max response mostly above about 13%, no sharp cut-off; inactive = mostly below about 14%; also: read at 38.3 µM for the half of the compounds with a filed dose
A number is an active result; [ ] = another dose, or the depositor's remark. This excerpt belongs to a sample that is enriched for hits. Unless noted, calls follow the shape of the dose curve; as a rule, active = well fitted curve in the direction sought with a large enough effect; inconclusive = small, poorly fitted or top-dose-only effect, or another doubt; inactive = no such curve, though single readings can be large; an effect the other way counts as inactive or inconclusive.

COc1ccc(OCCSc2nc(N)cc(=O)[nH]2)cc1 was read as LmPK inh inactive, Sm TGR inh inactive, TbPYK inhibitor inactive, FBPA Giardia inh inactive, Shiga toxin inh inactive and CHX counter inactive.
COc1ccc2[nH]cc(CCNC(=O)Cc3ccc(Cl)cc3)c2c1 was read as LmPK inh inactive, Sm TGR inh inactive, TbPYK inhibitor inactive, FBPA Giardia inh inactive, Shiga toxin inh inactive and CHX counter inactive.
Screening Clc1ccc(Cc2noc(-c3cccs3)n2)cc1 returned LmPK inh inactive, Sm TGR inh inactive, TbPYK inhibitor inactive, FBPA Giardia inh inactive, Shiga toxin inh 93 and CHX counter 53.
Screening CC(C)C/C(O)=C/c1nc2cc(Cl)ccc2oc1=O returned LmPK inh inactive, Sm TGR inh inactive, TbPYK inhibitor inactive, FBPA Giardia inh inconclusive, Shiga toxin inh inactive and CHX counter inactive.
For C/C(=N\Nc1cccc2cccnc12)c1ccccn1 the results were LmPK inh inactive, Sm TGR inh inactive, TbPYK inhibitor inactive, FBPA Giardia inh inactive, Shiga toxin inh inactive and CHX counter inactive.
Screening COc1ccc(C(=O)CC(=O)C(=O)Nc2ccc(OC)c(Cl)c2)cc1 returned LmPK inh inactive, Sm TGR inh inactive, TbPYK inhibitor inactive, FBPA Giardia inh inactive, Shiga toxin inh inactive and CHX counter 17.2.
`Cc1nc(N2N=C(c3ccc(Cl)cc3)CC2c2ccco2)sc1C(=O)N(C)C` (configuration not stated) gave LmPK inh inactive, Sm TGR inh inconclusive, TbPYK inhibitor inactive, FBPA Giardia inh inactive, Shiga toxin inh inactive and CHX counter 27.
`COc1cccc(OCCNC(=O)c2ccc(C)cc2)c1` gave LmPK inh inactive, Sm TGR inh inactive, TbPYK inhibitor inactive, FBPA Giardia inh inactive, Shiga toxin inh 39.8 and CHX counter 26.7.
Screening CC(=O)c1sc(Nc2ccccc2)nc1C returned TbPYK inhibitor inactive.
`COc1ccc(C)cc1NC(=O)CCc1c(C)nn(-c2ccc(N3CCCCC3)nn2)c1C` gave LmPK inh inactive, Sm TGR inh inactive, TbPYK inhibitor inactive, FBPA Giardia inh inactive, Shiga toxin inh inactive and CHX counter 18.
Screening CCc1ccc(CNC(=O)c2c(C)oc3ncn(CC(C)C)c(=O)c23)cc1 returned Sm TGR inh inactive and TbPYK inhibitor inactive.
C=CCNc1oc(COc2ccc(C)cc2)nc1C#N was read as LmPK inh inactive, Sm TGR inh inactive, TbPYK inhibitor inactive, FBPA Giardia inh inactive, Shiga toxin inh 136 and CHX counter 25.
Screening CCN1C(=O)[C@H]2[C@H]3[C@H](O)[C@H](O)C/C(=N/OC[C@@H](O)COCc4ccco4)[C@H]3CC[C@@H]2C1=O returned FBPA Giardia inh inactive[12.9 µM].
For CC1(C)CC(=O)C(N=Nc2ccc(OC(F)F)cc2)=C(O)C1 the results were LmPK inh inactive, Sm TGR inh inactive, TbPYK inhibitor inactive, FBPA Giardia inh inactive, Shiga toxin inh 78.7 and CHX counter 56.9.
O=C(NCc1cccnc1)/C(=N\O)c1ccccc1 was read as LmPK inh inactive, Sm TGR inh inactive, TbPYK inhibitor inactive, FBPA Giardia inh inactive, Shiga toxin inh inactive and CHX counter inactive.
For Cc1cccc(-c2noc(Cc3ccc(Cl)cc3)n2)c1 the results were LmPK inh inactive, Sm TGR inh inactive, TbPYK inhibitor inactive, FBPA Giardia inh inactive, Shiga toxin inh inactive and CHX counter 40.
COc1ccccc1C(=O)Nc1nc(-c2cccs2)c(NC(C)=O)s1 was read as LmPK inh inactive, Sm TGR inh inactive, TbPYK inhibitor inactive, FBPA Giardia inh inactive, Shiga toxin inh 57 and CHX counter 30.
`COC(=O)C(Cc1ccccc1)NC(=O)CNC(=O)c1ccccc1OC` (configuration not stated) gave LmPK inh inactive, Sm TGR inh inactive, TbPYK inhibitor inactive, FBPA Giardia inh inactive, Shiga toxin inh inactive and CHX counter inactive.
CCCNC(=O)/C(C#N)=C1\N=C(NC(=O)c2ccco2)c2ccccc21 was read as LmPK inh inactive, Sm TGR inh inactive, TbPYK inhibitor inactive, Shiga toxin inh inactive and CHX counter inactive.
Screening O=C(Cc1cccs1)Nc1nnc(-c2ccncc2)s1 returned LmPK inh inactive, Sm TGR inh inactive, TbPYK inhibitor inactive, FBPA Giardia inh inactive, Shiga toxin inh inactive and CHX counter inactive.
Screening COc1cc(Cl)ccc1OCc1cc(C(=O)N(C)CCc2cnn(C)c2)no1 returned LmPK inh inactive, Sm TGR inh inactive, TbPYK inhibitor inactive, FBPA Giardia inh inactive, Shiga toxin inh 115 and CHX counter 64.
For Cc1cccc(/C=N/NC(=O)c2ccc(NC(=O)c3ccc(Cl)cc3)cc2)n1 the results were LmPK inh inactive, Sm TGR inh inactive, TbPYK inhibitor inactive, FBPA Giardia inh inconclusive, Shiga toxin inh inactive and CHX counter 11.
`COc1cccc(/C=N/NC(=O)CNC(=O)CCc2ccccc2)c1O` gave LmPK inh inactive, Sm TGR inh inactive, TbPYK inhibitor inactive, FBPA Giardia inh inactive, Shiga toxin inh 66 and CHX counter 30.
For CCOc1cc(/C=N\NC(=O)c2ccc(NC(=O)C(C)(C)C)cc2)ccc1OC(=O)c1ccc(OC)cc1 the results were LmPK inh inactive, Sm TGR inh inactive, TbPYK inhibitor inactive, FBPA Giardia inh inactive, Shiga toxin inh inactive and CHX counter inactive.
For CCOC(=O)c1oc2ccc(/C=N/O)c(Cl)c2c1C the results were LmPK inh inactive, TbPYK inhibitor inactive, FBPA Giardia inh inactive, Shiga toxin inh inactive and CHX counter 28.7.
`NS(=O)(=O)c1ccc(NC(=S)NCc2ccccc2Cl)cc1` gave LmPK inh inactive, Sm TGR inh inconclusive, TbPYK inhibitor inactive, FBPA Giardia inh inactive, Shiga toxin inh inactive and CHX counter inactive.
For CC(=O)OC[C@@H]1O[C@@H](O/N=C2/C[C@@H](O)[C@@H](O)[C@@H]3[C@H]4C(=O)N(c5ccc(F)cc5F)C(=O)[C@@H]4CC[C@@H]23)[C@H](OC(C)=O)[C@H](OC(C)=O)[C@@H]1OC(C)=O the results were FBPA Giardia inh inactive[12.9 µM].
Screening COc1ccc(Cn2c(C(C)C)nc3sc4ccccc4c(=O)c3c2=O)cc1 returned LmPK inh inactive, Sm TGR inh inactive, TbPYK inhibitor inactive, FBPA Giardia inh inactive, Shiga toxin inh inactive and CHX counter inactive.
Screening Cc1ccc(C2=NNC(c3ccc(Cl)cc3)=Nc3ccccc32)o1 returned LmPK inh inactive, Sm TGR inh inactive, TbPYK inhibitor inactive, FBPA Giardia inh inactive, Shiga toxin inh inactive and CHX counter inactive.
Screening C=CCC1(CC=C)CCCN1C(=O)CC1C(=O)NCCN1Cc1cccc(OC)c1 (configuration not stated) returned LmPK inh inactive, Sm TGR inh inconclusive, TbPYK inhibitor inactive, FBPA Giardia inh inactive, Shiga toxin inh inactive and CHX counter inactive.
O=C(Nc1nccs1)c1ccc(-c2ccccc2[N+](=O)[O-])o1 was read as LmPK inh inactive, Sm TGR inh inactive, TbPYK inhibitor inactive, FBPA Giardia inh inactive, Shiga toxin inh 106 and CHX counter 54.
`CC(C)N=c1scc(-c2cccs2)n1/N=C/c1ccc(O)c(O)c1O` gave LmPK inh inactive, Sm TGR inh 20µM, TbPYK inhibitor inactive, FBPA Giardia inh inconclusive, Shiga toxin inh 60 and CHX counter 16.
Cc1ccc2cc3cc(C(=O)N4CCCCC4C)oc3nc2c1 (configuration not stated) was read as LmPK inh inactive, Sm TGR inh inactive, TbPYK inhibitor inactive, FBPA Giardia inh inactive, Shiga toxin inh 61 and CHX counter 21.
